About 83,000 compounds went through this panel and 20% of them were active in at least one assay; those are over-represented in the sample as a whole.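 Each cell line was grown in a 96-well plate and treated with one concentration of compound for 48 hours. Values below 10 were considered active.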 Values without a mark were called inactive. Calls of active or inactive are those of the source.
Tested on: HL-60(TB) leukemia
Assay: NCI-60 one-dose screen, 48 h (100 = growth as untreated, 0 = no growth, -100 = all killed)
Settings: 10 µM unless noted

Row | SMILES | growth
1 | O=C(CSc1nnc(-c2c[nH]c3ccccc23)n1-c1ccccc1)c1ccc(Br)cc1 | 44.5%
2 | COc1cc2cc(C(=O)N3C[C@@H](CCl)c4c3cc(OC(=O)N(C)CCSSCCN3CCOCC3)c3ccccc43)[nH]c2c(OC)c1OC | -39.6% (active)
3 | O=C(NN1C(=O)/C(=C/C=C/c2ccc([N+](=O)[O-])o2)SC1=S)c1cccc(O)c1 | -2.32% (active)
4 | COc1cc2c3c(n(CCCN4CCOCC4)c(=O)c2cc1OC)-c1nc2c(cc1C3=O)OCO2 | 65.2%
5 | Cc1cc(C)nc(NS(=O)(=O)c2ccc(N/C(N)=N/c3nccc(-c4ccccc4)n3)cc2)n1 | -25.8% (active)
6 | Cc1nn(-c2ccccc2)c2ncn(CC(=O)N/N=C/c3c[nH]c4ccccc34)c(=O)c12 | 83.8%
7 | O=C(Nc1ccc(F)cc1)Nc1nc2ccc([N+](=O)[O-])cc2s1 | -11.5% (active)
8 | Nc1nn2c(-c3cc4cc(Br)ccc4oc3=O)ccnc2c1N=Nc1ccc(Br)cc1 | 98.5%
9 | CC(=O)OC[C@@]1(C)C2CC[C@]3(C)C(CC=C4C5CC(C)(C)CC[C@]5(C(=O)Nc5cccc(C)c5)CC[C@]43C)[C@@]2(C)C[C@@H](OC(C)=O)[C@@H]1OC(C)=O (stereo not given in full) | 29.4%
10 | Cn1cc(-c2cc(N)n3nc(-c4c[nH]c5ccccc45)cc3n2)c2cc(F)ccc21 | 7.1% (active)
11 | CC(=O)Oc1ccccc1C(=O)[Se]C(=NC1CCCCC1)NC1CCCCC1 | -17.5% (active)
12 | CC(C)c1ccc2c(N)c(C(=O)Nc3cccc(C(F)(F)F)c3)sc2n1 | 66.2%
13 | CCCCCCCCc1ccc(S(=O)(=O)Nc2ccc(CC)cc2C(=O)O)cc1 | 120%
14 | CCCCCCCCc1cccc(CC(=O)Nc2ccc(C)cc2C(=O)O)c1 | 33.5% [25 µM]
15 | COc1cc(OC(F)(F)F)ccc1C(=O)Nc1sc2c(c1C#N)CCC(=O)C2 | 38%
16 | CCCCCCCCc1ccc(C(=O)Nc2ccc(C)c(OP(=O)(O)O)c2)cc1 | 78.4%
17 | Cc1cc(C)nc(NS(=O)(=O)c2ccc(N/C(N)=N/c3nccc(-c4cccs4)n3)cc2)n1 | 1.77% (active)
18 | CONC[C@]1(C)C=C2C(=O)[C@](C)(O)C3(CC3)C(C)=C2[C@H]1O | -29.3% (active)
19 | CC1=C(C(=O)c2ccccc2)C(c2ccc(-n3cncn3)cc2)n2c(nc3ccccc32)N1 (stereo not given) | 86.9%
20 | CC1CCc2c(sc3nc(SCC(=O)c4cccc([N+](=O)[O-])c4)n(-c4ccccc4)c(=O)c23)C1 (stereo not given) | 87.1%

Row | SMILES | growth
21 | Cc1ccc(-c2nc(C#N)c(S(=O)(=O)N3CCN(S(=O)(=O)c4ccc(Cl)cc4)CC3)o2)cc1 | 79.9%
22 | N#Cc1c(NC(=O)c2ccc(C(F)(F)F)c(Cl)c2)sc2c1CCC(=O)C2 | -14.4% (active)
23 | Cn1cc(-c2nc(N)nnc2-c2c[nH]c3ccc(Br)cc23)c2cccnc21 | 5.1% (active)
24 | COC(=O)c1c(C(=O)OC)c2ccc3c4ccccc4ccc3n2c1C(=O)C(C)Br (stereo not given) | 39%
25 | Brc1ccc(-c2n(Cc3ccc4ccccc4c3)c(-c3ccccc3)c(-c3ccccc3)[n+]2Cc2ccc3ccccc3c2)cc1 | -5.57% (active)
26 | COc1cc2oc(-c3cccc(NC(=O)[C@H](Cc4ccccc4)NC(=O)OC(C)(C)C)c3)cc(=O)c2c(OC)c1OC | 22.9%
27 | N#Cc1ccc(-c2nn(-c3ccc(C(=O)O)cc3)cc2CNc2ccc(Cl)cc2)cc1 | 87.8%
28 | N/C(=N\c1nc2ccccc2s1)NC(=O)Nc1ccccc1F | -5.29% (active)
29 | CCOC(=O)c1c(CSc2ccccc2)n(C)c2cc(CN(C)C)c(O)c(CN(C)C)c12 | 52.2%
30 | O=C(c1ccc(O)cc1)C1[C@H](c2ccccc2Br)[C@@H](c2ccccc2)NC12C(=O)Nc1ccc(Cl)cc12 (stereo not given in full) | -17.3% (active)
31 | CCN1C(=O)/C(=N\N=C(/C)c2ccc3c(c2)Nc2ccccc2S3)c2cc(Cl)ccc21 | 75.2%
32 | CC1(c2cc3cc(Br)ccc3oc2=O)NC(=O)c2c(/C=C/C(=O)OC3CC4CCC3(C)C4(C)C)cccc2N1 (stereo not given) | 48.9%
33 | COc1ccc(N=Nc2c(N)nn3c(-c4ccc(F)cc4)ccnc23)cc1 | 95.3%
34 | COc1cccc2nc(Nc3ccc(F)c(NC(=O)c4ccc(CN5CCN(C)CC5)c(C(F)(F)F)c4)c3)ccc12 | -73.1% (active)
35 | COc1cc(C2CC(c3ccc(Cl)cc3)=Nc3c(N)nc(N)nc3N2)ccc1Oc1nc(Nc2ccc(F)cc2)nc(N(C)C)n1 (stereo not given) | 16.3%
36 | Cc1ccc(/C=C/C(=O)c2ccc(NC(=O)CSc3nnc(-c4c[nH]c5ccccc45)n3-c3ccccc3)cc2)c(C)c1 | 79.6%
37 | Cn1cc(-c2nc(N)nnc2-c2c[nH]c3ccc(F)cc23)c2cc(Br)cnc21 | -34% (active)
38 | COc1ccc2nc(NC(=O)c3ccc(N(C)C)cc3)sc2c1 | 51.5%
39 | CC(C)C1=C[C@@]23CC[C@@H]4[C@](C)(CCC[C@]4(C)C(=O)NCc4ccccc4)[C@H]2C[C@@H]1[C@H]1C(=O)CCC(=O)[C@H]13 | 53.5%
40 | COc1ccc(C2=NN(C(C)=O)C(c3ccc(OCc4ccc(Cl)cc4)c(OC)c3)C2)cc1OC (stereo not given) | 34.6%

Reference: PubChem BioAssay (NCI)
